High-throughput results: PubChem, National Center for Advancing Translational Sciences (NCATS)
In the library only some 21% were active in any assay of this set; here they are far more common.
DRD3 antagonist: qHTS of D3 Dopamine Receptor Antagonist: qHTS. D(3) dopamine receptor (Homo sapiens), P35462. D3R cells, DiscoveRx beta-arrestin luminescence, antagonist mode; active compounds read low. max response, negative = inhibition, %. 360,000 tested, 2.5% active; in the data active = max response below about -50%; inconclusive = no clear call, values can overlap the other calls; also: % is scaled to controls: 0 for no effect and ±100 for the full control effect
Target sequence (P35462 whole entry, looked up): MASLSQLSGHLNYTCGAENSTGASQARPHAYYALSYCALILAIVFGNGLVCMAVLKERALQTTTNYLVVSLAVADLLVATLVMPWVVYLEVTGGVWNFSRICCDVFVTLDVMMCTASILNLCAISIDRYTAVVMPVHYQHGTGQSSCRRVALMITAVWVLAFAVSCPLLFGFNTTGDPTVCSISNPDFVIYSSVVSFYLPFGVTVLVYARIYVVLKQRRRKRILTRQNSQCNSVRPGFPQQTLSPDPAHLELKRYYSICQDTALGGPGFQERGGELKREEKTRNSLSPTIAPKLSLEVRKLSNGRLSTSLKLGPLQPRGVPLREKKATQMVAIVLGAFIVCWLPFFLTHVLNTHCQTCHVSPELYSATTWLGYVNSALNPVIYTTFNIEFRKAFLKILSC
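Cells plated overnight at 1500 cells/well, then exposed to library compounds with dopamine controls for 90 minutes at 37 degrees C. DiscoveRx reagent added for 30–60 minutes at room temperature; luminescence read, quantitative HTS format.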
TDP1 cell CPT: qHTS for Inhibitors of human tyrosyl-DNA phosphodiesterase 1 (TDP1): qHTS in cells in presence of CPT; chicken DT40 Tdp1-/-;hTDP1 cells + 20 nM CPT, ATP luminescence, 48 h; Potency, µM (series often up to 46.2 µM), for the others: top-dose activity change, negative = growth inhibition, hits mostly inhibitors; 420,000 tested, 12% active; also: potency is read from the fitted curve at half-maximal effect; % is scaled to controls: 0 for no effect and ±100 for the full control effect; nearly all actives have a fitted effect of over 55% in size
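Chicken DT40 Tdp1-/- cells stably complemented with human TDP1 were seeded at 400 cells/well in medium containing 20 nM camptothecin, exposed to pin-transferred compounds, and grown at 37 °C for at least 48 hr. Viability was read as ATP luminescence.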
ClpP mod: qHTS Assay for Activators of ClpP; purified B. subtilis ClpP, FRET peptide cleavage, 20 min; Potency, µM (titrated, usually from 57.5 µM), for the others: top-dose activity change, negative = active; 340,000 tested, 1.9% active; AID 651965, 2013; active = well fitted falling curve with a large enough effect; inconclusive = small, poorly fitted or top-dose-only effect; inactive = no such curve, though single readings can be large or run the other way; also: potency is read from the fitted curve at half-maximal effect; the source files actives as falling curves though it sought activators and does not explain the sign; nearly all actives have a fitted effect of over 65% in size
Target sequence (P80244 whole entry, looked up): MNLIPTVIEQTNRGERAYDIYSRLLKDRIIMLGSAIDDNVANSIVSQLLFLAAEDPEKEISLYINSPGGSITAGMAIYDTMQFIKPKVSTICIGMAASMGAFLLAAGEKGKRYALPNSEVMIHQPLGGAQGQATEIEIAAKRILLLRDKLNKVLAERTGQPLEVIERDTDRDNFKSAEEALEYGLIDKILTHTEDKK
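ClpP 10 microg/mL final, pH 8 Tris/KCl buffer with BSA, glycerol, Tween-20; compound pinned in; FRET-FV substrate; RT 20 min; Ex320/Em430; ΔFRET vs ADEP 5.8 microM, DMSO, no enzyme.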
D3 ag: qHTS of D3 Dopamine Receptor Agonist: qHTS. AID 652048, 2013. D3R DiscoveRx beta-arrestin cells, luminescence, 90 min. D(3) dopamine receptor (Homo sapiens), P35462. max activation, %. 410,000 tested, 0.58% active; in the data active = max activation above about 30%; also: 0% is about no effect
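Cells at 1500/well, incubated overnight, then treated with pinned compounds (dopamine as control) for 90 min at 37 degrees C. DiscoveRx reagent added for 30 - 60 minutes at room temperature; luminescence read.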
DT40 TDP1 no CPT: qHTS for Inhibitors of human tyrosyl-DNA phosphodiesterase 1 (TDP1): qHTS in cells in absence of CPT | AID 686978, 2013 | Potency, µM (highest dose often 46.2 µM), for inactives: top-dose activity change, negative = growth inhibition, most hits filed as inhibitors | DT40 Tdp1-/- hTDP1 cells, no CPT, ATP luminescence, 48 h | 420,000 tested, 15% active; also: potency is read from the fitted curve at half-maximal effect; % is scaled to controls: 0 for no effect and ±100 for the full control effect; nearly all actives have a fitted effect of over 55% in size
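Compound effects on proliferation are scored in DT40 Tdp1-/-;hTDP1 cells in the absence of CPT. ATP levels (CellTiter-Glo luminescence) are recorded after a ≥48 hr, 37 °C incubation.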
IL-1B inflam inh: qHTS for Inhibitors of Inflammasome Signaling: IL-1-beta AlphaLISA Primary Screen. THP-1 LPS/ATP IL-1B secretion, AlphaLISA, 16 h; active compounds read low. activity change, % at 57.5 µM. 360,000 tested, 4.7% active; in the data active = activity change below about -50%; inconclusive = mostly about -30% to -49%; also: % is scaled to controls: 0 for no effect and ±100 for the full control effect
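Secreted IL-1B measured by AlphaLISA bead assay after 16 h compound exposure of THP-1 cells; compounds (final up to 57.5 uM) added 1 h before LPS (250 ng/mL) and ATP (1.25 mM) stimulation; lower signal means less secretion.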
Numbers without * were called inactive; i = inactive; ? = inconclusive; / = not tested or not shown; ! = a repeat was not active. Unless noted, calls follow the shape of the dose curve; as a rule, active = well fitted inhibition curve with a large enough effect; inconclusive = small, poorly fitted or top-dose-only effect; inactive = flat fitted curve, though single readings scatter.

SMILES	DRD3 antagonist	TDP1 cell CPT	ClpP mod	D3 ag	DT40 TDP1 no CPT	IL-1B inflam inh
O=C(NCCN1CCN(c2ccccc2F)CC1)C1c2ccccc2C(=O)N2CCc3ccccc3C12 (stereo not drawn)	-56.6*	?	-3.0%	-1.7	?	-8.5
COc1ccc(NC(=O)CSc2nc3ccccc3c(=O)n2CCC(=O)NC2CCCCC2)c(OC)c1	/	-2.5%	0.6%	0.9	-4.6%	/
CCOc1ccc(CCNC(=O)CCSCc2ccc(Cl)cc2)cc1OCC	/	?	1.3%	2.4	23.1µM*	/
CC(NC(=O)c1ccc(-c2ccccc2)cc1)C(c1ccccc1)N1CCOCC1 (stereo not drawn)	3.4	?	-0.1%	4.6	13µM*	0.0
COc1ccc(-c2nnc(SCC(=O)Nc3c(C)cccc3C)nc2-c2ccc(OC)cc2)cc1	/	?	-2.3%	-27.1	1.84µM*	/
CN(C(=O)CSc1nnc(-c2ccc(OC(F)F)cc2)n1N)C1CCS(=O)(=O)C1 (stereo not drawn)	-12.3	7.5%	-14.5%	-6.4	-3.4%	11.4
Cc1nc2c(-c3ccc(F)cc3)c(C)nn2c(C)c1CCC(=O)NCc1cccc(Cl)c1	/	?	-3.4%	-2.9	?	/
Cc1ccccc1NC(=O)/C(C#N)=C\c1cc(C)n(-c2ccc(C(=O)O)cc2)c1C	0.7	-5.0%	-1.7%	3.7	-11.3%	-56.2*
CN(C)c1ccccc1C(=O)c1ccccc1N(C)C	-19.7	4.61µM*	-3.6%	-1.7	4.11µM*	24.4
Cc1ccc(C)c(S(=O)(=O)N2CCN(C(=O)CCNS(=O)(=O)c3ccccc3)CC2)c1	-4.5	-13.2%	1.0%	2.8	?	0.0
CCn1c(=NC(=O)CCS(=O)(=O)c2ccccc2)sc2cccc(OC)c21	2.7	9.2µM*	-23.2%	8.0	7.31µM*	0.0
COc1ccccc1-c1nc2c(c(SCC(=O)N3CCCCC3)n1)Cc1c(CO)cnc(C)c1O2	34.2	9.2µM*	-1.5%	14.1	6.51µM*	-4.3
Cc1ccc(C(=O)N(Cc2nnc(-c3ccccc3Cl)o2)C2CC2)o1	0.0	?	-4.2%	-2.7	18.4µM*	-9.7
CCCCn1cc2c(c1-c1cccc(C)c1)c(=O)n(C)c(=O)n2C	9.4	?	-23.1%	2.9	?	24.1
Cc1ccc(S(=O)(=O)N2CCCCC2)cc1NC(=O)CCCOc1ccccc1	-8.3	?	/	-8.9	20.6µM*	-3.7
COc1ccccc1Cc1c(-c2cccc(Br)c2)nc2c(C)cc(Br)cn12	?	16.4µM*	-2.9%	-11.3	23.1µM*	19.6
COc1ccc(CNc2ccc3cc(S(=O)(=O)N4CCCCC4)ccc3n2)cc1	/	?	4.6%	5.3	18.4µM*	/
Cc1ccc(C(=O)OCC(=O)N2CCCC2)cc1	4.3	10.1%	/	-1.7	-6.7%	-2.1
COc1cccc(CNc2nc3cc(-c4cccc(C(F)(F)F)c4)sc3c(=O)n2C)c1	10.2	-26.4%	?	11.5	-38.5%	37.4
O=C(/C=C/CCc1ccc2c(c1)OCO2)N1CCCCC1	11.3	0.8%	1.3%	17.3	-23.5%	-12.9
O=C(Oc1cccc2cccnc12)c1cccc(N2C(=O)C3C4CCC(C4)C3C2=O)c1 (stereo not drawn)	-87.6*	4.11µM*	-1.8%	-11.2	4.61µM*	-81.4*
CC1(C)C2CCC1(C)C(NC(=O)/C=C/c1ccccc1)C2 (stereo not drawn)	-11.7	?	/	2.7	18.4µM*	-24.2
COC(=O)[C@@]12C[C@@H](CC(=O)NCC34CC5CC(CC(C5)C3)C4)C(=O)N(Cc3ccco3)C1=CCC(C)(C)C2	1.7	16.4µM*	2.6%	-0.3	14.6µM*	3.1
COc1ccc(-c2cc3c(=O)n(CC(=O)Nc4cccc(Cl)c4)ncn3n2)cc1	3.8	5.4%	-16.9%	3.5	19.5%	2.3
Cc1c(CN(C)C)c2c(n1Cc1ccccc1)C(=O)c1ccccc1-2	?	?	2.6%	-4.5	?	-62.7*
SMILES	DRD3 antagonist	TDP1 cell CPT	ClpP mod	D3 ag	DT40 TDP1 no CPT	IL-1B inflam inh
Cc1cccc(NC(=O)Nc2nnc([C@H]3C[C@H](O)[C@@H](CO)O3)s2)c1	-11.6	?	-1.8%	-5.2	-9.4%	-5.1
O=C(Nc1ccc(-n2cnnn2)cc1)c1cc(S(=O)(=O)N2CCCC2)ccc1Cl	-7.6	?	-2.6%	1.7	?	-4.2
COc1ccccc1-c1nc2c(c(SCc3cc(C)ccc3C)n1)Cc1c(CO)cnc(C)c1O2	/	9.2µM*	-3.0%	0.1	10.3µM*	/
O=C(CCC(F)(F)F)N1CCCC(CO)(CCc2ccccc2)C1 (stereo not drawn)	11.9	-16.9%	1.0%	22.6	-5.0%	0.0
CCN(CC)S(=O)(=O)c1ccc(OC)c(NC(=O)CSc2cc(Cl)ccc2Cl)c1	9.5	?	-2.5%	4.3	?	-16.4
CN(C)S(=O)(=O)c1ccc(N2CCCC2)c(C(=O)Nc2nc(-c3ccc(F)cc3)cs2)c1	16.6	-21.0%	?	2.2	-25.5%	i
O=c1c(CCc2ccccc2)nc2cnc(Nc3ccccc3)nc2n1C[C@H]1CCCO1	/	18.2%	/	/	4.5%	/
COc1ccc(NC(=O)Nc2cccc3c2O[C@H](CN(C)Cc2ccc(-c4ccccc4)cc2)[C@@H](C)CN([C@H](C)CO)C3=O)cc1	11.6	8.2µM*	-9.6%	4.0	11.6µM*	56.8
Cc1cc(C)n2c(SCc3ccccc3Cl)nnc2n1	-1.4	-21.9%	-4.6%	-5.2	1.6%	-9.0
COc1ccc(C)cc1NC(=O)CSc1nc(=O)n(CCCN2CCOCC2)c2c1CCCC2	-2.1	?	1.2%	-24.8	?	-17.2
OCCN(CCO)c1ccc2ccccc2c1	3.7	-23.4%	3.9%	5.9	1.5%	18.0
O=C(N/N=C/c1cccs1)c1c[nH]c2ccccc12	0.2	?	-1.5%	-3.5	11.6µM*	-10.3
CN=Cc1sc2ccccc2c1O	7.5	-0.4%	-0.5%	-0.3	-14.9%	16.8
COc1cc(Cl)c(C)cc1NC(=O)C1CCN(c2nc3ccccc3n3cccc23)CC1	/	?	-1.8%	2.5	16.4µM*	/
Cc1cc(C)cc(NS(=O)(=O)c2ccc(-c3cnc(C4CC4)o3)cc2)c1	-8.5	0.82µM*	1.9%	-7.2	0.82µM*	24.5
